Here are results for 25 molecules from PubChem BioAssay (NCATS).

Values joined by “and” are separate entries in the source; they are usually repeats but may differ in a detail not shown here. Identical values can stand only once. Results filed as inconclusive are left out. Some structures have more than one record in an assay (separate samples or runs), and their calls can disagree. Active and inactive are the calls of the source. Unless noted, calls follow the shape of the dose curve; as a rule, active = well fitted curve in the direction sought with a large enough effect; inconclusive = small, poorly fitted or top-dose-only effect, or another doubt; inactive = no such curve, though single readings can be large; an effect the other way counts as inactive or inconclusive.

A short description of assay [1]: P-glycoprotein substrates identified in KB-3-1 adenocarcinoma cell line, qHTS therapeutic library screen (AID 1346986). Also: nearly all actives have a fitted effect of over 60% in size. Also: potency is read from the fitted curve at half-maximal effect. As to activity change, negative = cytotoxicity: % is scaled to controls: 0 for no effect and ±100 for the full control effect. The method, boiled down:
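In 1536-well format, 500 cells/well received pinned compound titrations and were incubated 72 h, 5% CO2. Viability was read by CellTiter-Glo; cytotoxic if AC50 < 10 uM and efficacy >50%.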
(In general: Quantitative high-throughput screening tests each substance at several concentrations.)

The nature of assay [2]: P-glycoprotein substrates identified in KB-8-5-11 adenocarcinoma cell line, qHTS therapeutic library screen (AID 1346987). Also: nearly all actives have a fitted effect of over 65% in size. Also: potency is read from the fitted curve at half-maximal effect. As to activity change, negative = cytotoxicity: series mostly up to about 44 µM; % is scaled to controls: 0 for no effect and ±100 for the full control effect. The method in brief:
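Luminescence from CellTiter-Glo, read 5 min after addition, quantified survival of KB-8-5-11 (P-gp-overexpressing) cells exposed to compounds for 72 h. AC50 was derived from concentration-response curves.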

The nature of assay [3]: Primary qHTS for inhibitors of nuclear receptor binding SET domain protein 2 (NSD2) in an isogenic RCH-ACV NSD2 p.E1099K mutant (9B) (AID 1645876). Also: nearly all actives have a fitted effect of over 70% in size. Also: potency is read from the fitted curve at half-maximal effect.
The nature of assay [4]: Primary qHTS for inhibitors of nuclear receptor binding SET domain protein 2 (NSD2) in an RCH-ACV wild type WT cells (2C) (AID 1645877). Also: nearly all actives have a fitted effect of over 70% in size. Also: potency is read from the fitted curve at half-maximal effect.
A short description of assay [5]: Primary qHTS for small molecule stabilizers of the endoplasmic reticulum resident proteome: Secreted ER Calcium Modulated Protein (SERCaMP) assay (AID 1508630). Also: % is scaled to controls: 0 for no effect and ±100 for the full control effect. The method, boiled down:
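The SH-SY5Y reporter protocol was run at 3 concentrations up to 38.3 uM (primary) or 11 concentrations (follow-up): 16 h compound, 100 nM thapsigargin for 4 h, then extracellular luciferase luminescence.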

For assay [6], the target named is Glutathione peroxidase 1 (Homo sapiens) (UniProt P07203). Briefly: Primary qHTS Assay for Inhibitors of Recombinant Selenoprotein Glutathione Peroxidase 1 (GPX1) (AID 1845191). Also: nearly all actives have a fitted effect of over 65% in size. The method in brief: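 GR-coupled readout: NADPH consumption tracked by fluorescence, ex 340/em 450 nm, at t=0 and after 15 min at RT. Final mix 10 nM GPX1, 1 mM GSH, 0.5 mM CHP, 0.5 mM NADPH, 100 nM GR, 0.01% BSA, following 30 min enzyme–compound preincubation.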

Assay [7] has as its target Calcium and integrin-binding protein 1 (Homo sapiens) (UniProt Q99828). Briefly: Primary qHTS for Identification of Calcium Integrin Binding Protein 1 (CIB1) Competitor (AID 1508620).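 Also: GST tagged CIB1 binding a fluorescein labelled alphaIIb integrin peptide tracer; top concentration of the series differs between compounds; % is scaled to controls: 0 for no effect and ±100 for the full control effect.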 The method in brief:
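Fluorescence polarization competition: GST-tagged CIB1 (1 uM final) preincubated with compound 15 min at room temperature, then FITC-labelled alphaIIb peptide (100 nM final) added. After 15 min at room temperature, polarization read at Ex 480/Em 540.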

A short description of assay [8]: qHTS to identify inhibitors of the type 1 interferon - major histocompatibility complex class I in skeletal muscle: primary screen against the NCATS Mechanism Interrogation Plate v5.0 (MIPE) Libary (AID 1347411). Also: nearly all actives have a fitted effect of over 65% in size. Also: potency is read from the fitted curve at half-maximal effect.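 As to activity change, negative = inhibition: plate controls were vehicle for no effect and reference inhibitor for full effect.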 The method, boiled down:
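Seed engineered human myoblasts (HLA-B HiBit) in medium without dexamethasone containing 4 ng/ml IFN-beta; after 1 hr add compound titrations (top 46 uM final). Incubate 24 hrs at 37 C, lyse 10 min with HiBiT reagent, read luminescence.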

The target in assay [9] is Phospholipid hydroperoxide glutathione peroxidase GPX4 (Homo sapiens) (UniProt P36969). Briefly: Primary qHTS Assay for Inhibitors of Recombinant Selenoprotein Glutathione Peroxidase 4 (GPX4) (AID 1845192). Also: nearly all actives have a fitted effect of over 65% in size. Also: potency is read from the fitted curve at half-maximal effect. As to conditions: outcome: dose series up to 50 µM unless noted. The method, boiled down:
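Steps: GPX4 plus compound, 30 min RT; add GR/GSH/NADPH master mix; start with cumene hydroperoxide; read 340/450 nm fluorescence at 0 and 15 min. Finals were 200 nM GPX4, 1 mM GSH, 0.5 mM CHP, 0.5 mM NADPH, 100 nM GR.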

The nature of assay [10]: qHTS drug screen for cell cycle checkpoint inhibitors in PARPi-resistant BRCA-mutant ovarian cancer cell lines. (AID 1963452; calls by dose curve). As to conditions: PEO1/OlaR viability, CellTiter-Glo luminescence, 96 h, stronger effect = lower value. The method in brief: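 PEO1, PEO4 and PEO1/OlaR ovarian cancer cells, 600 per well, exposed 96 h at 37C to a dilution series. Viability read by CellTiter-Glo luminescence, normalized to DMSO and empty wells; activity summarized as Z-AUC.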

Where [11] appears, read: measured here: PEO1 parental Z-AUC.

Glutathione peroxidase 1 (Homo sapiens), sequence (P07203 whole entry, looked up): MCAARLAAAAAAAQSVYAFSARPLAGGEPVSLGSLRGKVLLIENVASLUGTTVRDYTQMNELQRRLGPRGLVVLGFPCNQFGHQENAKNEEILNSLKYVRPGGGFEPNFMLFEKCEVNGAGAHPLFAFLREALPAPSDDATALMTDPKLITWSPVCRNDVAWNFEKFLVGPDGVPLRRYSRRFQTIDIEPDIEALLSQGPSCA
Phospholipid hydroperoxide glutathione peroxidase GPX4 (Homo sapiens), sequence (P36969 whole entry, looked up): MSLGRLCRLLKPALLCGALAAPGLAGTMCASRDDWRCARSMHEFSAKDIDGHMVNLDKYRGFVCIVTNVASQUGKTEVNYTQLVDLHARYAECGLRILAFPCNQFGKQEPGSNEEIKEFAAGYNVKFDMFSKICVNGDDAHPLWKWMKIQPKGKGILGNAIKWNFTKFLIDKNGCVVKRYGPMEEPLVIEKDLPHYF
Calcium and integrin-binding protein 1 (Homo sapiens), sequence (Q99828 whole entry, looked up): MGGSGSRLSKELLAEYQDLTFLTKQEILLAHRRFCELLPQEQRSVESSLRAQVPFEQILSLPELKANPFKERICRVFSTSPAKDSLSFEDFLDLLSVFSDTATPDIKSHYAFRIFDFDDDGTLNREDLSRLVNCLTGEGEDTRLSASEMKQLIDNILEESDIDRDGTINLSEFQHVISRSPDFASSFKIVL

As to `CSc1cc2c(s1)c1cnn(Cc3ccccc3F)c(=O)c1n2C`, the Potency entry in [1], in [2], in assay [3] and in assay [4] was “inactive” throughout.
On to `CC(N)C1CCC(C(=O)Nc2ccncc2)CC1` (stereo not drawn), for which the Potency result in assay [1], in [2], in assay [3] and in [4] was “inactive” in each case.
As to `CSc1nc(N)cc(Oc2ccc(-c3nc(Nc4cccc(C(F)(F)F)c4)n[nH]3)cc2)n1`, the Potency in assay [1] is 4610 nM (active); in assay [2], 5800 nM (active); in assay [3] it was 1640 nM (active); in assay [4] it was 1300 nM (active).
Turning to `CCCCCCCCCCCCC/C=C/[C@@H](O)[C@H](CO)N(C)C`, in [1], the activity change, negative = cytotoxicity was -2.89% [at 5.11 µM] (inactive). For the same molecule, in assay [2], the outcome is “inactive [at 5.11 µM]”. The activity change, negative = inhibition in [5] was -20.6% [at 3.88 µM] (inactive). For the same molecule, the activity change, negative = viability loss in [3] was -1.18% [at 4.96 µM] (inactive). Besides, in [4], the activity change, negative = cell killing was 4.48% [at 4.96 µM] (inactive). In addition, in assay [6], the Potency result is “inactive”.
In the case of `O=C1CCc2cc(S(=O)(=O)Nc3ccc(F)c(Cl)c3)c(F)cc2N1`, the Potency entry in assay [1], in assay [2], in [3], in assay [4] and in assay [6] was “inactive” each time. Also, the result in [7] was inactive.
As for `CN1CCC(c2c(O)cc(O)c3c(=O)cc(-c4ccccc4Cl)oc23)C(O)C1` (stereo not drawn), the Potency in [1] is 231 nM (active); in [2], 517 nM (active); in [3], 291 nM (active); in assay [4] it was 259 nM (active).
As for `OCCn1cc(-c2ccc3c(c2)CC/C3=N\O)c(-c2ccncc2)n1`, the Potency entry in [1], in assay [2], in [8] and in assay [9] was “inactive” throughout. In addition, the Z-AUC in [10] was 2.52 (inactive); in assay [10] (setting [11]) it was 1.44; in assay [10] (measured here: PEO4 Z-AUC), 1.33.
As for `Clc1ccc2ncc(-c3cccc(NC4CCNC4)n3)n2c1` (stereo not drawn), the values for the Potency in [1], in assay [2] and in assay [3] were 820 nM (active), 10300 nM (active) and 1300 nM (active), respectively. The outcome in [7] was inactive. The Potency result in assay [6] was “inactive”.
For the molecule `C#Cc1cccc(Nc2ncnc3cc4c(cc23)OCCOCCOCCO4)c1`, the Potency result in assay [1], in [2], in assay [8], in [4], in assay [6] and in assay [9] was “inactive” in each case. Further, the Z-AUC in [10] was 0.644 (inactive); in [10] (setting [11]), 0.664; in assay [10] (measured here: PEO4 Z-AUC), 0.297.
On to `O=C1CCCC2=C1C(c1ncccc1Br)N=C(Nc1nc3ccccc3o1)N2` (stereo not drawn), for which the Potency entry in [1], in assay [2] and in assay [6] was “inactive” in each case. In assay [7], the outcome was inactive.
Regarding `COc1ccc2nc3ccc(OC)cc3c(SCCCN)c2c1`, the Potency entry in assay [1], in [2], in assay [3] and in [4] was “inactive” in each case.
As to `Cc1cc(N2CCOCC2)cc2[nH]c(-c3c(NCC(O)c4cccc(Cl)c4)cc[nH]c3=O)nc12` (stereo not drawn), the Potency in assay [1] is 2060 nM (active); in assay [2], 5800 nM (active); in assay [3], 1640 nM (active); in assay [4] it was 1460 nM (active).
Turning to `CCc1c(C(=O)NNC(=O)[C@@H](O)c2cc(F)cc(F)c2)ccc(O)c1C`, the Potency result in assay [1], in [2], in [8], in assay [3], in [4] and in [6] was “inactive” throughout. The Potency result in [9] is “inactive”. Besides, the Z-AUC in assay [10] was 1.17 (inactive); in assay [10] (setting [11]), 0.688; in [10] (measured here: PEO4 Z-AUC), 1.04.
As for `NC(=O)c1nc(F)c[nH]c1=O`, the Potency entry in assay [1], in assay [2], in [8], in assay [3] and in assay [4] was “inactive” in each case. For the same molecule, the Potency in assay [9] is 9.04 µM (active) and 22.4 µM (active). Further, the Z-AUC in [10] is -0.413 (inactive); in [10] (setting [11]), -0.874; in assay [10] (measured here: PEO4 Z-AUC), -0.858.
As for `O=C(NOCCO)c1ccc2cncn2c1Nc1ccc(I)cc1F`, the Potency result in assay [1], in [2], in assay [8] and in assay [6] was “inactive” throughout. For the same molecule, the figures for the Z-AUC in assay [10], in assay [10] (setting [11]) and in assay [10] (measured here: PEO4 Z-AUC) were 1.17 (inactive), 0.484 and 0.455, respectively.
With `CC/C=C\CC1C(=O)CCC1CC(=O)OC` (stereo not drawn), the Potency result in [1], in [2], in [3] and in assay [4] was “inactive” throughout.
For `Cc1cn([C@H]2C[C@H](O)[C@@H](CO)O2)c(=O)nc1N`, the Potency entry in assay [1], in assay [2], in assay [3] and in [4] was “inactive” throughout.
In the case of `O=C(Nc1cc(Oc2cc(F)c(NC(=O)C3(C(=O)Nc4ccc(F)cc4)CC3)cc2F)ccn1)C1CC1`, the Potency in [1] was 5170 nM (active); in assay [2], 4610 nM (active); in assay [8], 18600 nM (active); in [3], 2.59 µM (active) and inactive. Moreover, the Potency entry in assay [6] and in assay [9] was “inactive” throughout. Also, the Z-AUC is -0.419 (inactive) in assay [10], 0.97 in assay [10] (setting [11]) and -0.43 in [10] (measured here: PEO4 Z-AUC).
`O=C1CCCC2=C1C(c1ccccc1Br)N=C(Nc1nc3ccccc3o1)N2` (stereo not drawn): the Potency result in assay [1], in assay [2], in [3], in [4] and in [6] was “inactive” throughout. In assay [7], the result was inactive.
Turning to `Cc1cc(Nc2nc(NC(C)c3ccc(F)cc3)c(C#N)cc2F)n[nH]1` (stereo not drawn), the Potency was 164 nM (active) in [1], 731 nM (active) in assay [2], 920 nM (active) in assay [3] and 731 nM (active) in [4].
For `CN1CCCN(C(=O)c2cccc(-c3ccc(/C=C4\C(=O)Nc5ccc(Cl)cc54)o3)c2)CC1`, the Potency in assay [1] was 8200 nM (active); in assay [2] it was 9200 nM (active); in [3], 231 nM (active); in assay [4] it was 231 nM (active).
Regarding `C[C@H]1COCCN1c1cc(C2(S(=O)(=O)C3CC3)CC2)nc(-c2ccc(NC(=S)NCCO)cc2)n1`, the Potency was 103 nM (active) in assay [1], 731 nM (active) in assay [2], 208 nM (active) in assay [8] and 59 nM (active) in assay [3]. Besides, the Potency result in [6] and in assay [9] was “inactive” each time. Further, the Z-AUC is -1.32 (inactive) in [10], -1.07 in assay [10] (setting [11]) and -1.96 in [10] (measured here: PEO4 Z-AUC).
As for `CCn1c(=O)c2cc(C(N)=O)c(N)nc2n(C2CC2)c1=O`, the Potency entry in assay [1], in [2], in assay [3] and in assay [4] was “inactive” each time.
Regarding `CCOc1ccc(/C=C2\SC(=O)N(CCN)C2=O)cc1`, the Potency entry in assay [1], in [2], in assay [3] and in assay [4] was “inactive” throughout.
For `O=C1NC(=O)/C(=C\c2ccc3nccc(-c4ccncc4)c3c2)S1`, the Potency is 1160 nM (active) in assay [1], 1460 nM (active) in assay [2] and 326 nM (active) in assay [3].
